Compound activity: PubChem, National Center for Advancing Translational Sciences (NCATS)
A selection: hits, their analogues and other compounds. The true share with any hit is near 2.4%.
D2 ag-1: HTS Assay for Allosteric Agonists of the Human D2 Dopamine Receptor: Primary Screen for Agonists; D(2) dopamine receptor (Homo sapiens), P14416; HEK293 T-REx D2 cells, calcium flux agonist mode; activation, % at 2 µM; actives 0.53% (n = 340,000); AID 485358, 2010;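 active = activation over 3 SD above normal in the single-dose calcium agonist read, cut at about 30% in these data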; also: 0% is about no effect
Target sequence (P14416 whole entry, looked up): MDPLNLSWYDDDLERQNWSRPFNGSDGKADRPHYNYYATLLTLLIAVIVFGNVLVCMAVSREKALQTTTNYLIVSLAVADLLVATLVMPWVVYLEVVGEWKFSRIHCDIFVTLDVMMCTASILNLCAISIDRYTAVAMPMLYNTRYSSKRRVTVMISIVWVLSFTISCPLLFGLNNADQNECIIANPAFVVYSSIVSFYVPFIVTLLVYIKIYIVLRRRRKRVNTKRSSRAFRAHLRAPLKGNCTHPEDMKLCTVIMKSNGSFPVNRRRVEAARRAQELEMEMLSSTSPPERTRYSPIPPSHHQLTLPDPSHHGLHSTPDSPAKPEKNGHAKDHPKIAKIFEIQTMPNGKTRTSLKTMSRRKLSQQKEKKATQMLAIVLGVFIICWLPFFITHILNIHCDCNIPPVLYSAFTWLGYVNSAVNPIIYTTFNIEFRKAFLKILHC
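HEK293 Trex D2 cells, tetracycline-induced, o/n 30 C 5% CO2; no-wash Ca dye, RT 30–90 min; 10-cycle baseline, 23 nl cpd added, kinetic Ca read 180 s; agonist hits = positive Ca response.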
D2 antag: HTS Assay for Allosteric Antagonists of the Human D2 Dopamine Receptor: Primary Screen for Antagonists | actives 2% (n = 340,000) | AID 485344, 2010 | inhibition, % at 10 µM | HEK293 TREx D2 cells, calcium flux, dopamine EC80 | D(2) dopamine receptor (Homo sapiens), P14416; in the data active = inhibition above about 30%; inactive = below that, where a call was filed; also: 0% is about no effect
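Cells plated overnight at 30 C with tetracycline; no-wash calcium dye, 30–90 min RT; 10 s baseline; compound pinned; 180 s read; EC80 dopamine added; another 180 s read.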
D2 ag-2: Beta-Arrestin HTS for Positive Allosteric Modulators of the Human D2 Dopamine Receptor: Agonists | DiscoveRx PathHunter D2 beta-arrestin, luminescence, 90 min; 100% = 57 uM dopamine signal | activation, % (test concentration not listed) | actives 0.084% (n = 360,000); in the data active = activation above about 40%; inconclusive = between about 15% and that limit
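Agonist mode: compounds alone added to overnight-plated D2 PathHunter cells for 90 min at 37 C, with 57 uM final dopamine (EC100) defining full response. Beta-arrestin recruitment detected by chemiluminescent reagent, read after 1 h at ambient temperature.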
D2 PAM-1: HTS Assay for Positive Allosteric Modulators of the Human D2 Dopamine Receptor: Primary Screen for Potentiators; HEK293 T-REx D2, calcium flux, EC20 dopamine potentiation; potentiation, % at 10 µM; actives 0.34% (n = 340,000); AID 485347, 2010;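 active = potentiation over 3 SD above the plate norm, cut at about 30% in these data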; also: 0% is about no effect
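Primary screen. Calcium kinetics in induced HEK293 T-REx D2 cells: compound pre-addition 180 s, EC20 dopamine, 180 s more.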
D2 PAM-2: Beta-Arrestin HTS for Positive Allosteric Modulators of the Human D2 Dopamine Receptor: Potentiators; D(2) dopamine receptor (Homo sapiens), P14416; DiscoveRx D2 beta-arrestin cells, luminescence, 90 min; 100% = 57 uM dopamine signal; potentiation, % (concentration not given with the values); actives 0.23% (n = 360,000); in the data active = potentiation above about 50%; inconclusive = mostly about 30% to 49%
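PathHunter beta-arrestin assay in DiscoveRx D2 cells. Compounds were added with an EC20 of dopamine (50 nM final) for 90 min at 37 deg C. Luminescence was read 1 h after detection reagent, with 57 uM dopamine as the EC100 control.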
* marks the source's active call; other numbers are inactive results; ? = inconclusive; nt = no result given.

SMILES | D2 ag-1 | D2 antag | D2 ag-2 | D2 PAM-1 | D2 PAM-2
Cc1nn(CC(=O)NCCCN2CCN(C)CC2)c(=O)c2cc(-c3ccccc3)nn12 | 0 | 4 | 2 | 30* | -16
O=C(COC(=O)/C=C/c1cccc(C(F)(F)F)c1)NCc1ccc(F)cc1 | 0 | -8 | -1 | 6 | -7
COc1ccc(-c2cc(C(=O)Nc3ccccc3SC)no2)cc1 | nt | nt | -2 | nt | -1
Cc1c(NC(=O)c2ccc(Br)o2)c(=O)n(-c2ccccc2)n1C | -1 | -5 | -3 | 31* | -2
O=C(NC1CCCCC1)N1CCc2ccccc2C1 | 0 | -3 | -4 | 2 | -26
Cc1ccccc1Nc1nc(N)nc(COC(=O)CCS(=O)(=O)c2ccccc2)n1 | 2 | 32* | 1 | -13 | -4
CCCC(=O)NCC1(N(C)C)CCCCC1 | nt | nt | nt | 10 | nt
CCOC(=O)C1CCCN(S(=O)(=O)c2ccc(S(N)(=O)=O)cc2)C1 (stereo unspecified) | 1 | -11 | 5 | 51* | 0
COc1ccc(CCN2CCC(CNC(=O)c3cnn(-c4ccc(C)cc4)c3C3CCN(C(=O)OC(C)(C)C)CC3)CC2)cc1 | 0 | nt | nt | -11 | nt
Cc1ccc(C(=O)NCCN2CCCC2)cc1 | 0 | 8 | -3 | -31 | -17
CC1CCCN(c2nc3c(c(=O)n(C)c(=O)n3C)n2CCSc2nc3ccccc3o2)C1 (stereo unspecified) | -1 | -11 | -2 | 30* | -5
Cc1ccc(NC(=S)NC2CC3CCCC(C2)N3Cc2cccs2)cc1 (stereo unspecified) | 1 | 72* | -3 | -23 | -38
CCCC[n+]1ccn(-c2nc3ccccc3nc2[N-]S(=O)(=O)c2ccc(C)cc2)c1 | -1 | 15 | 2 | -5 | -10
COc1cc(NS(=O)(=O)c2cc3[nH]c(=O)[nH]c3cc2C)cc(OC)c1OC | nt | nt | nt | 13 | nt
Cc1cc2nc(C3CCCN(C(=S)Nc4ccccc4)C3)[nH]c2cc1C (stereo unspecified) | -1 | 31* | 0 | 7 | -8
Cc1cccc(C)c1OCC(O)Cn1c2ccccc2c2ccccc21 (stereo unspecified) | -1 | -20 | -1 | -5 | 6
CN(C(=O)CSc1cn(CC(=O)N2CCCC2)c2ccccc12)c1ccccc1 | -1 | nt | nt | -5 | nt
COc1ccc(OC)c(CN2CCN(CCc3ccccc3)C(CCO)C2)c1 (stereo unspecified) | 1 | 45* | -6 | -17 | -9
O=C1C(Cl)=C(NCCCN2CCOCC2)C(=O)c2ccccc21 | nt | nt | 4 | nt | 1
CC(C)Cn1c(=O)c2sccc2n2c(CCCC(=O)Nc3ccc(Cl)cc3)nnc12 | -1 | nt | nt | 1 | nt
Cc1ccc(S(=O)(=O)N(C)/N=C/c2ccc(C(=O)O)cc2)cc1 | 0 | 30* | -4 | -3 | 2
CC(NS(=O)(=O)c1ccc2[nH]c(=O)[nH]c2c1)c1ccc(F)cc1 (stereo unspecified) | nt | nt | 1 | nt | -10
CCCN1CCN(S(=O)(=O)c2ccc(-n3cnnn3)cc2)CC1 | 0 | 14 | 4 | -18 | 3
O=C(Cc1ccc(Cl)cc1)Nc1ccc2oc(=O)ccc2c1 | -2 | 12 | -2 | 4 | -3
CC1CCN(S(=O)(=O)c2ccc(S(=O)(=O)NCc3ccccc3)cc2)CC1 | 1 | 31* | 4 | -5 | 14
SMILES | D2 ag-1 | D2 antag | D2 ag-2 | D2 PAM-1 | D2 PAM-2
CCOC(=O)c1c(CN2CCCCC2)oc2ccc(O)cc12 | 3 | -1 | -4 | -7 | -20
CCN(CC)CCCOC(=O)C(c1ccccc1)c1ccccc1 | -2 | 50* | -5 | -21 | -82
COc1ccc(S(=O)(=O)Nc2c(O)ccc3ccccc23)cc1OC | nt | nt | ? | nt | 107*
COc1ccc(CCNC2CCc3ccccc3C2)cc1 (stereo unspecified) | -1 | 81* | -5 | -12 | -69
CSc1nc2c(c(=O)n1C)SC(C)C2 (stereo unspecified) | 1 | 20 | -2 | 1 | -3
Cc1ccc(NC(=O)COC(=O)c2ccc3c(c2)OCCO3)cc1 | -3 | 3 | 0 | 4 | -1
Cc1cc(S(=O)(=O)N2CC(=O)N(CCc3ccccc3)C(=O)C2)ccc1F | 0 | -2 | -3 | 31* | -3
COc1ccc(NS(=O)(=O)c2ccc(C)c(NC(=O)NC3CCCCC3)c2)cc1 | -1 | 33* | 4 | -21 | -16
CSc1ccc2c(c1)C(N1CCN(C)CC1)Cc1ccccc1S2 (stereo unspecified) | 2 | 81* | -4 | -27 | -29
CCC(=O)N1CCc2cc(S(=O)(=O)CCC(=O)Nc3ccc(OC)cc3)ccc21 | 1 | 8 | -3 | 8 | -5
CCCn1c(SCC(=O)NNC(=O)c2ccccc2)nnc1-c1cccnc1 | -2 | 32* | -3 | 4 | -16
CN(C)C(=O)c1cccc(-c2cnc3c(NC=O)cc(-c4ccccc4F)cn23)c1 | nt | nt | 10 | nt | 6
CCN1CCCC1CNC(=O)c1cc2ccc(OC)cc2[nH]1 (stereo unspecified) | 0 | 9 | -3 | 0 | -25
CC1CCCN(c2ncnc3c2nnn3C)C1 (stereo unspecified) | -2 | nt | nt | 4 | nt
CC(=O)c1ccc(N(CC(=O)NCCc2ccccc2)C(=O)c2csnn2)cc1 | -1 | 6 | -5 | 3 | -6
CCC12CN3CC(C)(CN(C1)C3c1ccccc1C)C2=O (stereo unspecified) | 0 | nt | nt | 0 | nt
Cc1cccc(N2CCN(C(=O)Cn3ncc4c3-c3cc(C)ccc3OC4)CC2C)c1 (stereo unspecified) | 0 | nt | nt | -3 | nt
O=C(CN1CCN(C(=O)c2ccco2)CC1)NCc1ccc(Cl)cc1 | 0 | 32* | 2 | 20 | 7
Cc1ccc(/C=C/c2ccc(=O)n(Cc3ccc(Cl)cc3Cl)n2)cc1 | 0 | 4 | -2 | 36* | -1
Cc1cnc(NC(=O)C2(C)CCN2C(=O)C(C)C)s1 (stereo unspecified) | nt | nt | 5 | nt | 6
COc1ccc(NC(=O)C2(c3ccc(NC(=O)c4ccc(OC)c(OC)c4)cc3)CCCC2)cc1 | 0 | 19 | 5 | -3 | -2
Cc1ccc(CN2CC[C@H]3C=CCc4cccc(c43)C2)cc1 | 0 | 57* | 7 | -13 | -18
CC(=O)C(C)Oc1ncn(-c2ccccc2)n1 (stereo unspecified) | 0 | 33* | 1 | 11 | -17
COc1cccc(NC(=O)CN(C)C(=O)c2cccc(NS(=O)(=O)c3ccc(Br)cc3)c2)c1 | nt | nt | -1 | nt | -3
